Compounds with a hit are over-represented: about 27% of the library has one in this group of screens.
CYP2C19 activ: cytochrome P450 2C19 (human) activation; P33261; recombinant CYP2C19, luciferin-H EGE luminescence; hits give high values; 0 = fully inhibited enzyme, 1 = untreated enzyme; activation factor at 5 µM; 96,000 tested, under 10 active; AID 1025;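 active = activation factor of at least 2 at 5 µM in the primary screen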;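 note: 0 = wells with 2.5 mM tranylcypromine and 1 = vehicle-only wells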
Target sequence (P33261 whole entry, looked up): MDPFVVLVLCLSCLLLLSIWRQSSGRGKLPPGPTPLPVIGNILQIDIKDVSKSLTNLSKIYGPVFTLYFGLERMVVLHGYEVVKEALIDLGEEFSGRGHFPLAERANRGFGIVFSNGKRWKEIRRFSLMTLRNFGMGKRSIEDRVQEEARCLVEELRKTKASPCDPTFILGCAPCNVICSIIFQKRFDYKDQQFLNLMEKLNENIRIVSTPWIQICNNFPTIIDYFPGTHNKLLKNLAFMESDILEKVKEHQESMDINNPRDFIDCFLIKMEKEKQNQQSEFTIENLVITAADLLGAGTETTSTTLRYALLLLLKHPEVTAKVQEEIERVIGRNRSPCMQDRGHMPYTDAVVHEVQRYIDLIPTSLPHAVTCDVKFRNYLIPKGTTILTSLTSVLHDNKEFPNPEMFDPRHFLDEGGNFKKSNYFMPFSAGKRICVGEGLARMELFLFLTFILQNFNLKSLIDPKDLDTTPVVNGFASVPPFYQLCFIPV
Cav32 inh: blocks human Cav3.2 T-type calcium channel | O95180 | Cav3.2-expressing cells, Fluo-4 calcium fluorescence FDSS; hits give low values | B-score at 10 µM | 4% of 100,000 active;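 active = single-dose well whose peak fluorescence ratio is a statistical outlier from its plate by either plate-standardised score or position-corrected B-score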
CYP2C9 activ: activators of human CYP2C9. P11712. recombinant CYP2C9, luciferin-H conversion, luminescence; hits give high values; factor 1 = untreated enzyme, 0 = blocked. activation factor at 5 µM. 1.4% of 96,000 active. AID 1024;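 active = activation factor of 2 or more for CYP2C9 at a 5 µM dose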;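 note: 0 = sulfaphenazole-blocked wells and 1 = vehicle-only wells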
CYP2C9 inhib: inhibitors of human CYP2C9 | P11712 | inhibition, % at 5 µM | 20% of 96,000 active | CYP2C9 Supersomes, luciferin-H conversion, luminescence | AID 777;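 active = blocking of liver enzyme CYP2C9 beyond about 50% at 5 µM, limit read from the data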
CYP2C19 inhib: human CYP2C19 inhibition; P33261; CYP2C19 Supersomes, luciferin-H EGE luminescence, 30 min; inhibition, % at 5 µM; 21% of 96,000 active; AID 778;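 active = CYP2C19 inhibition above a set limit at 5 µM in the primary screen, cut at about 50% in these data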;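 note: plate controls were negative control wells for no effect and 2.5 mM tranylcypromine positive control for full effect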
* = called active by the depositor; nt = no result given.

SMILES | CYP2C19 activ | Cav32 inh | CYP2C9 activ | CYP2C9 inhib | CYP2C19 inhib
O=C(Nc1ncnc2sc3c(c12)CCCCC3)c1ccc(F)cc1 | 0.6 | -2.23 | 0.6 | 41.7 | 37.9
COc1cccc(NC(=O)N2CCN(c3ccc(C(F)(F)F)cn3)CC2)c1 | 1 | nt | 1 | 4.2 | -1.0
N#Cc1nc(Cc2cccc3ccccc23)oc1NCCCn1ccnc1 | 0 | -0.851 | 0 | 96.6* | 98.4*
COc1cc(NC(=O)Cc2cccs2)cc(OC)c1 | 0.2 | 0.763 | 0.6 | 39.5 | 80.7*
CCN(CCCNC(=O)COc1cc(=O)n(C)c2ccccc12)c1cccc(C)c1 | 0.7 | -0.801 | 0.9 | 10.6 | 27.2
CCCn1c(=S)[nH]c2cc(C(=O)NCC3CCCO3)ccc2c1=O (centres undefined) | nt | 0.514 | nt | nt | nt
c1ccc(-c2noc(-c3ccc4ccccc4c3)n2)nc1 | 0.8 | -0.0676 | 1 | -4.6 | 20.1
CC1(C)Cc2c(C#N)c(N3CCOCC3)nc(Cc3ccccc3)c2CO1 | 0.1 | -2.87 | 0.2 | 76.6* | 92.7*
C=CCSc1nnc2c(n1)OC(c1c(C)[nH]n(-c3ccccc3)c1=O)Nc1ccccc1-2 (centres undefined) | 0.9 | -0.0916 | 0.3 | 71.7* | 7.9
CC(C)OP(C)(=O)CN1CCN(CP(C)(=O)OC(C)C)CC1 (centres undefined) | 1 | 0.789 | 0.9 | 7.8 | -0.8
Cc1cc(NS(=O)(=O)c2ccc(N)cc2)no1 | nt | -0.178 | nt | nt | nt
Nc1nnnn1CC(=O)OCc1cccc(Br)c1 | 0.6 | -0.00824 | 2.6* | -159.6 | 35.6
O=C(NCCc1ccccc1)c1ccc2c(c1)N(Cc1ccccc1)C(=O)CS2=O (centres undefined) | 0.5 | 1.11 | 0.1 | 86.3* | 48.2
Cc1occc1C(=O)NC(C)c1ccc2c(c1)OCO2 (centres undefined) | 0.4 | 1.53 | 1 | -3.3 | 62.0*
Cc1ccsc1-c1nc(CSCC(=O)NCc2ccc3c(c2)OCO3)c(C)o1 | 0.5 | nt | 0.2 | 79.0* | 46.4
CNc1oc(-c2ccc(OCc3ccccc3)cc2)nc1C#N | 1.1 | nt | 2.2* | -123.7 | -8.0
COc1ccccc1N1CCN(C(=O)c2ccc(S(=O)(=O)N3CCCC3)cc2)CC1 | 0.8 | 0.496 | 0.7 | 33.5 | 15.4
O=C(Cn1cnc2c(nnn2Cc2ccc(Cl)cc2)c1=O)N1CCN(c2ccccc2)CC1 | nt | -4.42* | nt | nt | nt
C/C(=N\OC(=O)c1ccc(Cl)cc1)c1sc(-c2ccccc2)nc1C | 1 | nt | 1 | -2.1 | -1.2
COCCN(CCOC)S(=O)(=O)c1ccc(C(=O)Nc2nc(-c3ccncc3)cs2)cc1 | 0.4 | 0.00727 | 0.3 | 68.8* | 56.2*
CC(O)c1nc2ccccc2n1CCOc1ccccc1 (centres undefined) | nt | -0.854 | nt | nt | nt
Nc1cc(=O)[nH]c(SCc2ccc(Cl)cc2)n1 | 0.8 | -0.307 | 1.1 | -7.3 | 16.0
CCCCN1Cc2cc(C(=O)c3cc(F)ccc3O)cnc2NC1=O | 0.8 | 1.4 | 0.6 | 38.0 | 22.9
CN(C)S(=O)(=O)N1CCN(S(=O)(=O)c2ccccc2)CC1 | 0.2 | 0.875 | 0.4 | 58.1* | 79.6*
COc1cccc(NC(=O)CSc2nc3n[nH]c(C)c3c(=N)n2-c2cccc(OC)c2)c1 | 0.1 | 0.472 | 0.2 | 79.5* | 88.0*
SMILES | CYP2C19 activ | Cav32 inh | CYP2C9 activ | CYP2C9 inhib | CYP2C19 inhib
O=C1C2ON(c3ccccc3)C(c3cccnc3)C2C(=O)N1c1ccccc1 (centres undefined) | 1 | nt | 1 | -2.4 | -1.4
CC(C)Oc1ccc(C2C(C(=O)c3ccco3)=C(O)C(=O)N2Cc2cccnc2)cc1 (centres undefined) | 1 | 0.7 | 0.6 | 44.6 | -1.8
CCOC(=O)c1c(-c2ccc(C)o2)csc1NC(=O)CSc1nncs1 | 0.1 | -1.81 | 0 | 100.1* | 90.7*
CCOC(=O)c1cnn(-c2nc(SC)nc3sc4c(c23)CCC4)c1N | 0.9 | 0.225 | 0.9 | 9.7 | 5.3
COC(=O)C1=NN(C(=O)c2ccccc2)C(C)(O)C1 (centres undefined) | 1 | -0.0752 | 1.1 | -9.4 | -3.6
CCOc1ccc(C/C(N)=N/n2cnnc2)cc1 | 1.1 | 0.56 | 1.1 | -7.2 | -6.8
COc1cccc(CN(Cc2ccco2)C(c2ccc(F)cc2)c2nnnn2C(C)(C)C)c1 (centres undefined) | 0.6 | -1.76 | 0.5 | 50.6* | 44.1
Cc1nc2ccccn2c1/C(O)=C1\C(=O)C(=O)N(CCN2CCOCC2)C1c1cccs1 (centres undefined) | 1 | 0.00859 | 0.9 | 11.2 | 0.8
Cc1noc(C)c1S(=O)(=O)N(CCc1ccccc1)Cc1ccccc1 | 0.6 | -4.69* | 0.2 | 76.2* | 40.9
CN(Cc1ccccc1)C(=O)CCCn1c(=O)[nH]c2cc(Cl)ccc2c1=O | 0.2 | -0.0221 | 1 | -0.2 | 81.9*
Cc1cccc(OC(=O)CN2C(=O)C3C4CCC(C4)C3C2=O)c1C (centres undefined) | 0.7 | 0.95 | 0.9 | 6.1 | 30.5
CCOc1c2ccc(C(=O)NCc3ccc4c(c3)OCO4)cc2nn1CC | 0.8 | -1.06 | 0.8 | 24.3 | 20.5
COc1ccc(-c2noc(CSc3ccccc3)n2)cc1OC | 0.7 | -0.918 | 0.8 | 20.9 | 31.1
COCCNC(=O)c1ccccc1NC(=O)c1ccccc1N(C)S(=O)(=O)c1ccc(C)cc1 | 0.2 | nt | 0.1 | 94.7* | 84.2*
Cc1cccc(C)c1NC(=O)CSc1nnc(-c2ccco2)c(-c2ccco2)n1 | 1.2 | -0.269 | 1.2 | -16.9 | -19.0
CC1S/C(=C(\C#N)C(=O)NCc2ccco2)N(c2ccc(F)cc2)C1=O (centres undefined) | 0.9 | 0.85 | 1 | 2.4 | 8.8
CSc1ccc(S(=O)(=O)NCCSC(C)(C)C)cc1 | 0.1 | -2.27 | 1 | 4.7 | 85.8*
Cc1cccc(C(=O)OCc2cnc(Cl)s2)c1 | 0.8 | -0.27 | 1 | 0.3 | 17.1
COc1ccc(NC(=O)Cn2nnc(-c3ccccc3N)n2)cc1OC | 1.1 | -1.43 | 1 | 3.4 | -13.6
CCCn1c(SCC(=O)c2cc(OC)ccc2OC)nnc1-c1ccco1 | 0 | -0.888 | 0.5 | 46.3 | 97.2*
COc1ccc(OCC(=O)Nc2ccccc2OC)cc1 | 0.4 | -1.01 | 1 | 2.1 | 63.1*
Cc1cc(OCCCCCNCCO)ccc1Cl | nt | 0.318 | nt | nt | nt
CCCNc1nc2c(c(=O)[nH]c(=O)n2C)n1Cc1cccc(Br)c1 | 1 | 2.21 | 1 | 0.0 | 2.8
Cc1ccc(C)c(NC(=S)NCc2ccc3c(c2)OCO3)c1 | 0.4 | -1.16 | 0.9 | 6.7 | 56.5*
C=CCn1c(SCc2c(C(=O)OC)sc(N)c2C(=O)OC)nnc1-c1ccc(Br)cc1 | 0.3 | -4.65* | 0.1 | 87.1* | 71.5*
O=C(CSc1nnc(CNc2ccc(F)cc2)o1)N1CCCc2ccccc21 | 0.7 | -5.27* | 0.8 | 20.1 | 28.1
COc1ccc(C2/C=C\CN(C(=O)C3CCCC3)CC(=O)N2Cc2ccc(F)cc2)cc1 (centres undefined) | nt | -0.01 | nt | nt | nt
COC(=O)C1=NN(C(=O)c2ccc(C)cc2)C(O)(c2ccc(Cl)cc2)C1 (centres undefined) | 0.8 | -3.22* | 0.6 | 35.1 | 20.9
COCCNC(=O)c1ccccc1NC(=O)c1ccc(Cl)c(S(=O)(=O)Nc2ccc(C)cc2C)c1 | 0.8 | -1.08 | 0.2 | 81.1* | 18.4
